# In the library only some 2.2% were active in any assay of this set; here they are far more common.
# NPR1 activator – GC-A stimulated cGMP production enhancers – HEK293 GC-A cells, cGMP TR-FRET, EC30 ANP, primary screen. Atrial natriuretic peptide receptor 1 (Homo sapiens), P16066. activation, % at 10 µM. 0.14% of 370,000 active. 0% at EC30 ANP, 100% saturating ANP. AID 1671463, 2021; in the data active = activation above about 40%
# PLCg1 inh – PLC-gamma1 enzyme inhibitors, primary screen, biochemical, fluorescence, purified enzyme; 1-phosphatidylinositol 4,5-bisphosphate phosphodiesterase gamma-1 (Homo sapiens), P19174; fluorogenic substrate; inhibition, % at 12.2 µM; 0.84% of 370,000 active; AID 720700, 2013; in the data active = inhibition above about 9.5%
# Rce1 inh – yeast Rce1p protease inhibitors, primary screen, biochemical, fluorescence, cell-free homogeneous | yeast membranes, quenched prenylated peptide cleavage fluorescence | calls only | 0.27% of 290,000 active | AID 2563, 2010;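 active = fall in fluorescence gain of 50% or more versus controls, with final raw signal at or below 3038400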;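 note: plate controls were neutral control wells for no effect and wells lacking membranes for full effect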
# PLC-beta3 inh – human PLC-beta3 inhibitors, primary screen, biochemical, fluorescence; Purified PLC-beta3, fluorogenic substrate; inhibition, % at 12.2 µM; 0.18% of 370,000 active; AID 720704, 2013; in the data active = inhibition above about 11%;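 note: 0% = median of compound wells on plate and 100% = full blocker control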
# Target sequence (Q01970 whole entry, looked up): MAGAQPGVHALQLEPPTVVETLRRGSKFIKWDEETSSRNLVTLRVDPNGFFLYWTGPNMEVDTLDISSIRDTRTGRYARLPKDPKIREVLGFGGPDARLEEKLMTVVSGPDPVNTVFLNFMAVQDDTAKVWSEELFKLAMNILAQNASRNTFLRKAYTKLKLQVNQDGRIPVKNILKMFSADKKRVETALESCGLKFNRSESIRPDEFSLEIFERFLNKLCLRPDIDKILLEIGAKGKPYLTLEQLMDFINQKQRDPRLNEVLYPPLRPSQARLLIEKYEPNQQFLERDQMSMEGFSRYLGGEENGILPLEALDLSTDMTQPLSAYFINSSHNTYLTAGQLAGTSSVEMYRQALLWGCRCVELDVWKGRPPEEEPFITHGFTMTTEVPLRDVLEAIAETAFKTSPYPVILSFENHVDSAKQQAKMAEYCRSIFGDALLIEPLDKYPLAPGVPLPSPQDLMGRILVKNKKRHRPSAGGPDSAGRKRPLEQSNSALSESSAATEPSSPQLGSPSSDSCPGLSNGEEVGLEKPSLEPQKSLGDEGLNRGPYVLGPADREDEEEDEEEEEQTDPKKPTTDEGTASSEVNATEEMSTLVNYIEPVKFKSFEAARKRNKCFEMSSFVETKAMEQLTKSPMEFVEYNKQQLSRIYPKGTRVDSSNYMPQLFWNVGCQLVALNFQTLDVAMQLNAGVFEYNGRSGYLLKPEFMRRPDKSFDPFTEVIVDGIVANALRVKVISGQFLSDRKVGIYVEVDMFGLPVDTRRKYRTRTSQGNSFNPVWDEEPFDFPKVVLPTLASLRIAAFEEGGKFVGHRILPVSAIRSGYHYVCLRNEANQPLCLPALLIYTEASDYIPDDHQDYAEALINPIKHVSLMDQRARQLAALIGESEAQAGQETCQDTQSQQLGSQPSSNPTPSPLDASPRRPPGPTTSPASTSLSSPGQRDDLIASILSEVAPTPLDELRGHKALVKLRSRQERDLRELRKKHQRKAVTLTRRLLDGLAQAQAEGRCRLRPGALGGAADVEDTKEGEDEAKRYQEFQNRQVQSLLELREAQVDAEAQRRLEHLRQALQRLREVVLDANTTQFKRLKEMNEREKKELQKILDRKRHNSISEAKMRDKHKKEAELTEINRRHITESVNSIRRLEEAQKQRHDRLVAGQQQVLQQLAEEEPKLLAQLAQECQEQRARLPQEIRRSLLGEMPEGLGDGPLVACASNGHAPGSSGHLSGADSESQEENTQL
# GC-B act – human GC-B receptor activators, primary screen, HEK293 GC-B cells, cGMP TR-FRET, EC30 CNP; Atrial natriuretic peptide receptor 2 (Homo sapiens), P20594; 0% at EC30 CNP, 100% saturating CNP; activation, % at 10 µM; 0.11% of 370,000 active;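 active = activation at 10 µM reaching about 35% in either raw or pattern-adjusted values, limit read from the data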
# PfM18AAP inh – PfM18AAP inhibitors, malaria aminopeptidase, primary screen, biochemical, QFRET, recombinant enzyme | H-Glu-NHMec fluorogenic cleavage | inhibition, % at 7.35 µM | 1.2% of 290,000 active | AID 1822, 2009;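 active = inhibition above the campaign mean inhibition over all tested compounds plus 3 SD, cut at about 28% in these data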;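 note: 0% = plate median of test compound wells and 100% = 2 mM ZnCl2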
# The depositor's hits bear a star; i = inactive; x = no result shown; + = active, no number.
SMILES,NPR1 activator,PLCg1 inh,Rce1 inh,PLC-beta3 inh,GC-B act,PfM18AAP inh
CCCCNC(=O)C1CCCN1C(=O)NCc1ccccc1OC (stereo not given),2.6,-1.0,x,-2.9,5.1,x
O=C1CC(c2ccc(O)c(O)c2)Oc2c1ccc(O)c2O (stereo not given),2.8,4.8,x,-7.0,5.1,x
COC(=O)c1cnc(NNS(=O)(=O)c2ccc(Cl)cc2)nc1C(F)(F)F,-7.0,4.3,i,-3.4,-7.5,28.6*
NC(=S)N/N=C/c1ccccc1O,5.3,-153.4,i,-247.8,-1.0,23.5
Cc1ccc(C(=O)Nc2nc3ccccc3c(=O)s2)cc1,6.6,1.0,i,-0.9,-6.4,31.0*
COc1cccc(C2CC(=O)N3CN(c4ccccc4F)CSC3=C2C#N)c1 (stereo not given),3.9,-2.7,i,-4.8,0.9,15.0
Cc1cc(NS(=O)(=O)c2ccc(NC(=O)CSc3nnc(SCc4ccc(Cl)cc4)s3)cc2)nc(C)n1,1.2,0.3,x,-5.0,-8.6,x
Cc1cccc(NC(=O)c2cc(S(=O)(=O)N3CCCCC3)c[nH]2)c1C,1.4,-0.3,+,1.2,5.8,-2.2
Cc1cccc(NS(=O)(=O)c2ccc3[nH]c(=O)[nH]c3c2)c1C,-0.8,-0.6,i,-4.9,5.5,-4.2
COc1ccc(COc2cc(-c3cccc(OC)c3)nc3ccc(NC(=O)C(C)C)cc23)cc1,52.5*,-167.4,i,-210.1,54.8*,8.5
CCn1cc(C(=O)N2CCc3ccccc32)c(=O)c2cc(S(=O)(=O)N3CCOCC3)ccc21,8.9,-2.2,i,1.4,9.2,7.1
CCN1CCN(C(=S)c2ccc(O)cc2)CC1,1.8,-1.8,i,-9.4,1.1,47.1*
COC(=O)c1cc(-c2ccccc2OC)c(=O)n2c1CCC2,1.6,-2.1,x,0.1,4.2,x
Cc1cccc(NC(=O)Nc2nc3ncccn3c2-c2ccccc2)c1,1.3,-329.4,x,-426.9,-0.1,x
Cc1cccc(NC(=O)CCS(=O)(=O)c2ccccc2)c1C,5.0,-2.0,x,-2.2,4.0,x
Cc1ccc(S(=O)(=O)CC(=O)N2CCN(c3ccccc3F)CC2)cc1,1.2,3.2,+,-8.5,1.6,4.1
COc1cc(/C=C2/C(=O)N(c3ccc(C)c(C)c3)N=C2C)cc([N+](=O)[O-])c1O,6.8,0.5,i,-3.3,1.4,10.1
O=C(NCc1ccccn1)C1CCN(Cc2cnn(-c3ccccc3)c2-n2cccc2)CC1,-0.5,0.8,i,1.0,-1.4,1.4
CC(C)(C)C(=O)Cn1ncc(N2CCCC2)c(Br)c1=O,1.2,0.7,i,1.5,1.2,1.1
O=S(=O)(c1ccccc1)c1cnn2c(C(F)(F)F)cc(-c3ccc(F)cc3)nc12,4.4,-12.0,+,-16.2,13.8,6.9
c1ccc(CNc2nc(N3CCN(Cc4ccccc4)CC3)nc3ccccc23)cc1,6.3,-6.1,+,-17.1,-0.1,-4.8
COc1ccc(-c2nc3ccccc3n2Cc2ccc(C)cc2)cc1,63.1*,-0.9,i,-1.1,48.4*,-12.7
O=C(CSc1nc2ccccc2n1Cc1ccccc1)NN=C/C=C/c1ccccc1,-6.6,6.3,x,4.3,-4.2,x
CN=c1scc(-c2cccs2)n1/N=C/c1ccc(O)c(O)c1O,10.6,-13.4,i,-21.9,2.2,31.0*
COc1ccc(NC(=O)Cn2nnc(C(=O)NCc3ccccc3)c2N)cc1Cl,-1.6,-3.1,i,7.3,11.5,16.7
SMILES,NPR1 activator,PLCg1 inh,Rce1 inh,PLC-beta3 inh,GC-B act,PfM18AAP inh
Clc1cccc(CN2CCc3c([nH]c4ccccc34)C2)c1Cl,-13.3,-18.4,+,-32.0,-6.0,17.5
C=CCn1c(=O)c2c(nc(-c3ccc(S(=O)(=O)O)cc3)n2C)n(C)c1=O,5.2,-24.4,+,-32.4,5.2,x
CCOC(=O)[C@@]12CCCC=C1N(CCc1ccc(Cl)cc1)C(=O)[C@H]2CC(=O)NCCc1ccccc1OC,-1.7,6.8,x,-2.5,3.3,x
COc1ccc(C(=O)N2CCCC2)cc1S(=O)(=O)N1CCC(C)CC1,-2.6,3.4,i,10.6*,-2.3,2.7
Cc1ccc2cc(F)ccc2n1,-0.9,2.6,x,-0.8,0.0,x
COc1cccc(-c2nc(C#N)c(N3CCN(C(=O)c4ccco4)CC3)o2)c1,1.2,-3.8,+,-12.3,-3.2,0.0
COc1ccc(OC)c(C(c2nnnn2CCc2ccccc2)N2CCN(c3ccccc3)CC2)c1 (stereo not given),-10.5,10.8*,i,2.8,-17.2,6.3
CCOC(=O)[C@]12CCCCC/C=C\1N(CCc1ccc(Cl)cc1)C(=O)[C@H]2CC(=O)NCc1ccc(C)o1,-4.8,4.3,x,4.2,-0.2,x
CCOC(=O)C1=C(C)NC(=O)NC1C1CC=CCC1 (stereo not given),-2.3,3.6,i,1.3,-3.9,-0.8
Cc1cccc(N2C(=O)c3cccc4c(N5CCCCC5)c([N+](=O)[O-])cc(c34)C2=O)c1C,-5.6,-4.3,+,1.4,-5.2,4.6
COc1ccc(NC(=O)c2cc(-c3cc(F)ccc3OC(C)C)n[nH]2)c(C)c1,55.6*,-2.0,x,2.4,61.0*,x
Cc1ccc(N2C(=O)c3cccc4c([N+](=O)[O-])ccc(c34)C2=O)c2cccnc12,4.1,-14.0,i,-48.6,40.6*,-4.1
O=C(CSc1nnc(-c2ccccc2)n1-c1ccccc1)NN=Cc1ccc(-c2ccccc2)cc1,-7.5,0.7,x,-3.9,3.8,x
CCOc1ccc(S(=O)(=O)N(CCO)CCO)cc1-c1nc2c(C(C)(C)C)nn(C)c2c(=O)[nH]1,58.4*,1.6,i,2.3,62.5*,-4.5
Nc1cc(=O)[nH]c(=S)n1-c1ccccc1,4.4,3.7,i,3.0,-0.5,-20.3
O=C(Nc1ccc(F)cc1)Nc1ccccc1F,2.3,3.3,i,3.0,4.7,0.5
